H9c2 protect: cardioprotection against H2O2-induced cell death, primary screen, uHTS, H9c2 cells, ATPLite luminescence; H9c2 cardiomyocytes, H2O2 injury protection, 2 h; protection from H2O2 cell death, % at 20 µM; 360,000 compounds, 0.63% hits; AID 588492, 2011;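 active = compounds giving at least 50% protection of heart cells from peroxide-induced death in the single-dose screen, raw or plate-pattern-corrected value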;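 note: 0% = DMSO wells with peroxide and 100% = DMSO wells without peroxide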
HDAC3 inhib: HDAC3 deacetylase inhibitors, primary screen, biochemical, fluorescence, cell-free homogeneous; 320,000 compounds, 0.15% hits; recombinant HDAC3, fluorogenic peptide/trypsin coupled; AID 2718, 2010; Histone deacetylase 3 (Homo sapiens), O15379; inhibition, % at 8.3 µM; in the data active = inhibition above about 26%, passing the limit was not always enough; inconclusive = no clear call, values can overlap the other calls
Neddyl block: inhibitors of cullin neddylation, primary screen, biochemical, TR-FRET, uHTS, NAE and Ubc12; NEDD8-conjugating enzyme Ubc12 (Homo sapiens) + NEDD8-activating enzyme E1 regulatory …; inhibition, % at 25 µM; 360,000 compounds, 0.58% hits; AID 651699, 2012; in the data active = inhibition above about 36%
GRK2 aptamer HTS: compounds blocking aptamer binding on GRK2 – biochemical, human GRK2, bead flow cytometry, HTS, primary screen; Beta-adrenergic receptor kinase 1 (Homo sapiens), P25098; FAM-aptamer displacement from GRK2; inhibition of aptamer binding, % at 10 µM; 330,000 compounds, 0.59% hits; AID 488847, 2010;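 active = inhibition of aptamer binding above 40%, roughly 3 SD of noise, on plates passing a quality check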;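 note: median bead fluorescence of bound FAM aptamer so fluorescent compounds give negative values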
Active calls of the source: *; ? = inconclusive; / = no result given; ! = a repeat was not active. In the library only some 1.8% were active in any assay of this set; here they are far more common.

SMILES	H9c2 protect	HDAC3 inhib	Neddyl block	GRK2 aptamer HTS
O=C(c1[nH]c(C(F)(F)F)nc1-c1ccccc1)N1CCC(C(O)(c2ccccc2)c2ccccc2)CC1	3	/	-5	/
Cc1cccc(C(=O)NCC(=O)OCC(=O)NCCNC(=O)COC(=O)CNC(=O)c2cccc(C)c2)c1	7	-6	2	1
O=C(Oc1cccc(-n2cnnn2)c1)c1ccco1	17	32*	-14	1
Cc1onc(-c2ccccc2)c1C(=O)n1nnc2ccccc21	-2	5	7	3
O=C(COC(=O)CNC(=O)c1ccc(Cl)cc1)Nc1ccc(Cl)cc1C(F)(F)F	-6	6	2	0
Cc1ccc(C)c(S(=O)(=O)N2CCN(C(=O)CSc3ccccc3)CC2)c1	-3	-13	1	0
CCOc1ccc(-c2nc(N)ncc2Oc2cccc(OC)c2)c(O)c1	-15	27*	-88	3
CC(=O)Nc1cc(-c2cccc(C(=O)N(C)C)c2)cn2c(-c3ccccc3)cnc12	19	/	20	/
O=C(Nc1nc(OCCN2CCCC2=O)cnc1/C=C\c1ccccc1)c1cc2ccccc2s1	7	/	7	/
COc1ccc(/C=N/NC(=O)c2cccnc2)cc1CN1CCc2ccccc2C1	69*	?	0	0
Cc1ccc(-c2nnc3ccc(SCC(=O)N4CCCc5ccccc54)nn23)cc1	105*	-6	-31	7
COC(=O)[C@H]1C[C@H](OC(=O)NC2CC2)[C@@]2(O)CN(S(=O)(=O)c3ccc(C)cc3)CC2[C@H]1C(=O)OC (stereo partly drawn)	17	/	4	/
O=c1c2ccccc2oc2nc(-c3ccco3)n(Cc3ccccc3)c(=O)c12	63*	7	-27	2
CC(=O)N(O)c1ccc(C=Cc2ccccc2)cc1	-4	/	18	/
CCc1c(C)c2c(C)nn(-c3ccccc3)c2[nH]c1=O	-1	-5	11	0
Cc1ccc2nc3sc(C(=O)N4CCCc5ccccc54)c(N)c3cc2c1	7	14	-123	2
Cc1ccc(C(=S)N2CCCCCC2)cc1	-3	7	1	1
CN(C(=O)c1ccc(NC(=O)Cc2ccc(NC(=O)C3CCCN(C(=O)CCc4ccccc4)C3)cc2)cc1)C1CCCC1 (stereo not drawn)	-21	/	-5	/
COc1ccccc1Oc1c(C)oc2cc(OC(=O)c3ccco3)ccc2c1=O	-1	0	/	0
COc1ccc(S(=O)(=O)N2CCCCCC2)cc1NC(=O)CCNC(=O)c1ccc(Cl)cc1	0	/	8	/
Cc1cc(C)nc(NN2C(=O)/C(=C/c3ccc(O)cc3)SC2=S)n1	12	1	-39	84*
O=C(Nc1ccccc1O)c1ccc([N+](=O)[O-])cc1	-4	53*	-46	1
C=CCSC1=C(C#N)C(c2ccccc2OC)CC(=O)N1 (stereo not drawn)	1	4	0	1
COc1ccc(S(=O)(=O)N2CCN(c3nc(-c4cccnc4)nc4ccccc34)CC2)cc1	15	0	-365	0
O=C(N/N=C/c1ccc(O)c(O)c1O)/C(=C/c1ccc([N+](=O)[O-])cc1)NC(=O)c1ccccc1	61*	6	-41	3
SMILES	H9c2 protect	HDAC3 inhib	Neddyl block	GRK2 aptamer HTS
CC(C)(C)OC(=O)CNC(=O)c1[nH]cnc1C(=O)Nc1ccc(CNC(=O)OC(C)(C)C)cc1	87*	7	-2	0
Nc1ncnc2c1ncn2[C@@H]1O[C@H](CNCc2ccccc2)[C@@H](O)[C@H]1O	14	0	7	11
COC(OC)C1Nc2ccccc2C(=O)N1c1ccc(F)cc1 (stereo not drawn)	0	/	43*	/
COc1ccc2nc(NC(=O)c3ccco3)sc2c1	-18	5	48*	0
O=C(NCc1n[nH]c(=O)c2ccccc12)C1CC(=O)N(c2ccc(Cl)cc2)C1 (stereo not drawn)	59*	0	14	1
CCc1ccc(NC(=O)Cn2cccc2)cc1	-4	-4	3	0
CCOC(=O)COc1ccccc1/C=N\NC(=O)c1cc2c(ccc3ccccc32)o1	50	7	55*	7
O=C(O)C/C(=C\c1ccc2c(c1)OCO2)c1nc2ccccc2s1	1	0	45*	0
COc1cccc(C2(O)CCN(C(=O)c3cccs3)CC2)c1	10	-3	-1	0
CCOc1ccc(CCNC(=O)c2cc3c(C)nccc3[nH]c2=O)cc1OCC	72*	11	-9	0
CCOC(=O)Cn1nc(/C=C/c2ccc(C(C)C)cc2)ccc1=O	-27	-1	49*	0
